Experimental data reported in PubChem BioAssay.
Values without a mark were called inactive. For some of these results: Entries with a potency or affinity are not part of this list. Activity calls are given as the source filed them. Unless noted, the rule behind the calls is not given here.

Tests used:
[1] = antimalarial activity against Dd2 strain (AID 2302;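 active = growth inhibition above 50% at the single 2 µM test dose, taken to imply half-maximal potency below 2 µM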;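 note: 0% = DMSO untreated growth and 100% = chloroquine plus artemisinin killed control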); conditions: P. falciparum Dd2 in RBCs, LDH growth readout, 72 h; at 2 µM; stronger effect = higher value
[2] = human hepatoma cell viability loss – ATP luminescence, cytotoxicity control for P. falciparum antimalarial project, primary screen (AID 2303;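 active = inhibition above 50%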;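 note: 0% = DMSO wells and 100% = digitonin-killed cells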); conditions: HepG2 viability, 24-48 h, at 10 µM, stronger effect = higher value
[3] = biological target: L-lactate dehydrogenase (Plasmodium falciparum (isolate CDC / Honduras)) (UniProt Q27743); assay: PfLDH activity inhibition – cell lysate, 3D7 strain, counter-screen for P. falciparum growth inhibition project (AID 2304);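 note: 0% = vehicle and 100% = reference inhibitor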; conditions: P. falciparum 3D7 crude extract, LDH APAD/NBT absorbance; at 2 µM; stronger effect = higher value
[4] = inhibition of 3D7 malaria parasite growth – strain 3D7 (AID 2306);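 note: 0% = DMSO wells and 100% = chloroquine plus artemisinin control wells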; conditions: P. falciparum 3D7 erythrocytic growth, LDH absorbance, 72 h; at 2 µM; stronger effect = higher value
[5] = biological target: Calcium-dependent protein kinase 1 (Plasmodium falciparum (isolate 3D7)) (UniProt P62344); assay: PfCDPK1 kinase inhibitors, biochemical, TCAMS library (AID 1159585; cut-off not given, nearly all actives have IC50 up to about 0.98 µM;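 note: inhibitors leave more ATP so luminescence rises with inhibition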); conditions: recombinant PfCDPK1, Kinase-Glo ATP depletion luminescence
[6] = biological target: Plasmodium falciparum protein kinase 6 (PK6, PF3D7_1337100) (UniProt Q8IDW1); assay: PfPK6 kinase inhibitors, biochemical, TCAMS library (AID 1159586); conditions: recombinant PfPK6, Kinase-Glo ATP depletion luminescence
[7] = biological target: Protein kinase 7 (PK7), Plasmodium falciparum 3D7 (PF3D7_0213400) (UniProt Q7YTF7); assay: inhibition of Plasmodium PK7 catalytic activity – biochemical, TCAMS antimalarial set, Kinase-Glo luminescence (AID 1159587); conditions: recombinant PfPK7, Kinase-Glo ATP depletion luminescence
[8] = biological target: Calcium-dependent protein kinase 4 (Plasmodium falciparum (isolate 3D7)) (UniProt Q8IBS5); assay: PfCDPK4 kinase inhibitors, biochemical, TCAMS library (AID 1159588; cut-off not given, nearly all actives have IC50 up to about 0.91 µM); conditions: recombinant PfCDPK4, Kinase-Glo ATP depletion luminescence
Sequence of Calcium-dependent protein kinase 4 (Plasmodium falciparum (isolate 3D7)) (Q8IBS5 whole entry, looked up): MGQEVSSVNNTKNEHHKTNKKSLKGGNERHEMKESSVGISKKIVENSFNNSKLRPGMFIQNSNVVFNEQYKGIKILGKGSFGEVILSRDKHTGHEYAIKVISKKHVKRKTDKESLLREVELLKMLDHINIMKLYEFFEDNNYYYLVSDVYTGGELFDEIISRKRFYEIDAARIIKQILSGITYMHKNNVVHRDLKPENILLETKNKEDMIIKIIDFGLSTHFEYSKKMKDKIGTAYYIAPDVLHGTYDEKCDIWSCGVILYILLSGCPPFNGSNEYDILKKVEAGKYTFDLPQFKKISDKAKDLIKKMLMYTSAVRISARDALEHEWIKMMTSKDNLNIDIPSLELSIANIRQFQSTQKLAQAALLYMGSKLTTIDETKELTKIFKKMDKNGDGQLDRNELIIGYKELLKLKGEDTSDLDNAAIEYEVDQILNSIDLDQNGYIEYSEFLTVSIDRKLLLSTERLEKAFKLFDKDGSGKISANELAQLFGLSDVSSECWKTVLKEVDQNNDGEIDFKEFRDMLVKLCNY

Sequence of Calcium-dependent protein kinase 1 (Plasmodium falciparum (isolate 3D7)) (P62344 whole entry, looked up): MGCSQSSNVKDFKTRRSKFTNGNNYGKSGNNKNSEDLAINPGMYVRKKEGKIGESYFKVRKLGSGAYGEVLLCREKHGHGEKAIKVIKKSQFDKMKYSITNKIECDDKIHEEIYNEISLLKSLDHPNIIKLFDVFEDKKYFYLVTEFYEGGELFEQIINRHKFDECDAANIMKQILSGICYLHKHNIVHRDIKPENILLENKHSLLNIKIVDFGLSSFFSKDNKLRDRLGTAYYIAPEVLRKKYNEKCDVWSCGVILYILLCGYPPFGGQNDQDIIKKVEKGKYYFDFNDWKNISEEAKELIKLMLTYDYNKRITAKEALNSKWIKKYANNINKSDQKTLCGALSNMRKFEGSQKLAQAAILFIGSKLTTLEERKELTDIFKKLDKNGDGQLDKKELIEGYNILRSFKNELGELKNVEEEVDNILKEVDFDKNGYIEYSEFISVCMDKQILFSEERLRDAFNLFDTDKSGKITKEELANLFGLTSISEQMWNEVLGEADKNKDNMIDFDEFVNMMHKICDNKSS
Sequence of Protein kinase 7 (PK7), Plasmodium falciparum 3D7 (PF3D7_0213400) (Q7YTF7 1-343): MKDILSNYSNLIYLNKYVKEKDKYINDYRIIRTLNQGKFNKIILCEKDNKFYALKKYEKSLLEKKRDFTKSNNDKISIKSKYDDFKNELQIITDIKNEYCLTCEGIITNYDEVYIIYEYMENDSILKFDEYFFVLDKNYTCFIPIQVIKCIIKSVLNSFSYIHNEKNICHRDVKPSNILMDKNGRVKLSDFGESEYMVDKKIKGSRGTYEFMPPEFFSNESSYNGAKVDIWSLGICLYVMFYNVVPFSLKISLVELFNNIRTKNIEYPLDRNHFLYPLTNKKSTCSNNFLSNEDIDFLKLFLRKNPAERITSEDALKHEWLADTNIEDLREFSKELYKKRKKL
Sequence of Plasmodium falciparum protein kinase 6 (PK6, PF3D7_1337100) (Q8IDW1 1-305): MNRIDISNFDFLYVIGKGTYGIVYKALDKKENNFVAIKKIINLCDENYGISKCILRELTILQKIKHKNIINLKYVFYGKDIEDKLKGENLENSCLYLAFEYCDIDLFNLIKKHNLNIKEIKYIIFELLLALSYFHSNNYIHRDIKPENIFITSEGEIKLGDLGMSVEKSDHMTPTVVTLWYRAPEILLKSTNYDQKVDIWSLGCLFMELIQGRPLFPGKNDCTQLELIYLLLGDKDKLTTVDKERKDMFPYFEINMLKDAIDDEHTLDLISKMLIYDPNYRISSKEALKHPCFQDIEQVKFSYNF
Sequence of L-lactate dehydrogenase (Plasmodium falciparum (isolate CDC / Honduras)) (Q27743 whole entry, looked up): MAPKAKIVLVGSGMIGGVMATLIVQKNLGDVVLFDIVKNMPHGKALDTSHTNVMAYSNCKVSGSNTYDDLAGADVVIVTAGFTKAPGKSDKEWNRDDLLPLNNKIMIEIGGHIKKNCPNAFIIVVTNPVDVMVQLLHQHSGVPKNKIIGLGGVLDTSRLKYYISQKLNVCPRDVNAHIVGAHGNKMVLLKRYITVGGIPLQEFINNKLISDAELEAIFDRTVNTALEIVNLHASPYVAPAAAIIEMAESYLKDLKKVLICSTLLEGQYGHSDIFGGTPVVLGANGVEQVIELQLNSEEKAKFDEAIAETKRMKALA

Compound | growth inhibition [1] | inhibition [2] | inhibition [3] | growth inhibition [4] | outcome [5] | outcome [6] | outcome [7] | outcome [8]
Cc1cc(Cl)c(S(=O)(=O)NC2CCCC2)cc1OCC(=O)NC1CCCCC1 | 91% (active) | 19% | -6% | 97% (active) | inactive | inactive | inactive | inactive
CN(C)c1ccc(-c2nc3ccc(N)cc3[nH]2)cc1 | 97% (active) | 1% | -1% | 102% (active) | inactive | inactive | inactive | inactive
O=C(Nc1cccc(-c2nc3ccccc3s2)c1)c1ccccc1[N+](=O)[O-] | 9% | 0% | 0% | 85% (active) | inactive | inactive | inactive | inactive
Brc1ccc(Nc2nc3ccccc3nc2Nc2ccc(Br)cc2)cc1 | 100% (active) | 18% | -2% | 101% (active) | inactive | inactive | inactive | inactive
CC1(C)N=C(N)N=C(N)N1c1ccc(I)cc1 | 1% | 16% | 1% | 92% (active) | inactive | inactive | inactive | inactive
Cc1noc(-c2cccs2)c1C(=O)NC(C)c1cccc2ccccc12 (stereo not drawn) | 95% (active) | -2% | -4% | 97% (active) | inactive | inactive | inactive | inactive
CCOC(=O)C(C(C)=O)C(c1ccccc1)C(C(C)=O)C(=O)OCC (stereo not drawn) | 14% | 6% | 2% | 95% (active) | inactive | inactive | inactive | inactive
COc1cccc2[nH]c(NCCCNCc3cc(Br)cc(Br)c3)nc12 | 2% | 5% | -8% | 88% (active) | inactive | inactive | inactive | inactive
Oc1ccc2c(c1NCC1CCCCC1)CCCC2 | 99% (active) | 11% | 0% | 99% (active) | inactive | inactive | inactive | inactive
CCc1c[nH]c2c(N3CCCC3=O)cc(C(=O)N[C@@H](Cc3ccccc3)[C@H](O)CNC(C)(C)c3cccc(OC)c3)cc12 | 98% (active) | 0% | 2% | 93% (active) | inactive | inactive | inactive | inactive
Cc1c(-c2ccc(C(=O)NC3CC(C)(C)NC(C)(C)C3)cc2)[nH]c2cc(Cl)c(Cl)cc12 | 68% (active) | 34% | 0% | 98% (active) | inactive | inactive | inactive | inactive
O=C(Nc1ccccc1)N(Cc1cccc(-c2cccc(CNCCc3ccccc3)c2)c1)C1CCN(Cc2ccccc2)CC1 | 87% (active) | 100% (active) | 1% | 100% (active) | inactive | inactive | inactive | inactive
Cc1cc(-c2cnc(N)c(-c3ccc(N4CCN(C)CC4)cc3)c2)cc(C)c1O | 99% (active) | 3% | -5% | 101% (active) | inactive | inactive | inactive | inactive
Cc1ccc(NC(=O)c2ccc(CN3CCCN(Cc4cccc(O)c4)CC3)cc2)cc1 | 31% | 39% | -5% | 90% (active) | inactive | inactive | inactive | inactive
Cc1cccc2[nH]c(-c3cccc(-c4ccc(NC(=O)NC(C)C)cc4)c3)nc12 | 44% | 30% | -2% | 98% (active) | inactive | inactive | inactive | inactive
COc1cc(NC(=O)c2cccs2)c(C(=O)NCc2ccc(C)cc2)cc1OC | 88% (active) | 3% | -2% | 93% (active) | inactive | inactive | inactive | inactive
CN1CCN(c2cc3c(cc2Cl)CCN3C(=O)Cc2ccc(Cl)c(NC(=O)Nc3cccc(C#N)c3)c2)CC1 | 40% | -1% | -1% | 99% (active) | inactive | inactive | inactive | inactive
OCCN1CCN(Cc2ccc(-c3cccc(-c4nc5ccc(F)cc5[nH]4)c3)cc2)CC1 | 61% (active) | 21% | -2% | 100% (active) | inactive | inactive | inactive | inactive
Cc1ccc2nc(-c3ccccc3Nc3ccnc4cc(-c5nccs5)ccc34)[nH]c2c1 | 100% (active) | 40% | -5% | 101% (active) | inactive | inactive | inactive | inactive
Cc1cc(N(C)CCN(C)C)nc(Nc2ccc(Cl)cc2)n1 | 14% | -1% | -3% | 92% (active) | inactive | inactive | inactive | inactive
Cc1cccc(C)c1OC(=O)CSc1nnc(-c2ccccc2O)o1 | -2% | 11% | 0% | 97% (active) | inactive | inactive | inactive | inactive

Compound | growth inhibition [1] | inhibition [2] | inhibition [3] | growth inhibition [4] | outcome [5] | outcome [6] | outcome [7] | outcome [8]
O=C(NC1CCN(Cc2ccccc2)CC1)c1cc(-c2ccncc2)c(-c2ccc(Cl)c(O)c2)o1 | 86% (active) | 9% | 1% | 100% (active) | inactive | inactive | inactive | inactive
CN(C)Cc1c(O)ccc2[nH]c(-c3ccc(F)cc3F)nc12 | 17% | 4% | -2% | 99% (active) | inactive | inactive | inactive | inactive
CN(Cc1cc(C(F)(F)F)cc(C(F)(F)F)c1)C(=O)C(Cc1ccc(F)cc1)C1CCCNC1 (stereo not drawn) | 89% (active) | 10% | 4% | 96% (active) | inactive | inactive | inactive | inactive
Oc1ccc2[nH]cc(C3CCN(CCCNCc4ccc(-c5ccccc5)cc4)CC3)c2c1 | -1% | 22% | -4% | 101% (active) | inactive | inactive | inactive | inactive
N=c1sc2ccccc2n1CC(O)c1ccc(Cl)c(Cl)c1 (stereo not drawn) | 74% (active) | 4% | -2% | 99% (active) | inactive | inactive | inactive | inactive
CN1CCCc2cc(NC(=O)c3cc(-c4ccc(Cl)cc4)cs3)ccc2C1 | 34% | 15% | 4% | 100% (active) | inactive | inactive | inactive | inactive
CC(C)(C)c1ccc(CNC(=O)/C=C/c2ccc(-c3nc4ccc(C(C)(C)C)cc4[nH]3)cc2)cc1 | 66% (active) | 35% | -2% | 100% (active) | inactive | inactive | inactive | inactive
Cc1cccc(Oc2cccc3[nH]nc(N)c23)c1 | -3% | 6% | -2% | 85% (active) | inactive | inactive | inactive | inactive
O=[N+]([O-])c1cc(C=NNc2nc3nonc3nc2Nc2ccc(F)cc2)c(Cl)cc1Cl | 13% | 5% | -4% | 98% (active) | inactive | inactive | inactive | inactive
O=c1[nH]c(NCCCCCN2CCC(c3c[nH]c4ccccc34)CC2)ncc1Cc1ccc(Cl)c(Cl)c1 | 8% | 21% | -4% | 94% (active) | inactive | inactive | inactive | inactive
CCC[C@@H]([C@@H](CC(C)C)C(=O)N[C@@H](CCCNc1nccc(C(F)(F)F)n1)C(=O)Nc1nccs1)N(O)C=O | 98% (active) | -4% | 8% | 99% (active) | inactive | inactive | inactive | inactive
COc1ccc(CN2CCN(CCCCNC(=O)c3ccc(NC(=O)c4ccc(Cl)cc4)cc3)CC2)c(OC)c1 | 0% | 25% | -6% | 94% (active) | inactive | inactive | inactive | inactive
Cc1cccc2[nH]c(-c3cccc(-c4cccc(CNCc5ccc(S(C)(=O)=O)cc5)c4)c3)nc12 | 66% (active) | 13% | 0% | 100% (active) | inactive | inactive | inactive | inactive
CCN(CCCNc1nc(=S)[nH]c2cc(OC)c(OC)cc12)c1ccccc1 | 23% | 14% | -2% | 100% (active) | inactive | inactive | inactive | inactive
CC(O)C1CCCCN1C(=O)c1ccc(-c2cccc(-c3nc4ccc(F)cc4[nH]3)c2)cc1 (stereo not drawn) | 97% (active) | 30% | -6% | 100% (active) | inactive | inactive | inactive | inactive
Cc1noc(-c2ccccc2)c1CN1CCCC2(CC(C(=O)NCc3cccc(F)c3F)=NO2)C1 (stereo not drawn) | 28% | -1% | -1% | 85% (active) | inactive | inactive | inactive | inactive
O=C(Nc1cccc(-c2ccc(-c3nc4ccccc4[nH]3)cc2)c1)Nc1ccc(F)c(F)c1F | 38% | 45% | 5% | 100% (active) | inactive | inactive | inactive | inactive
Cc1cc(N[C@@H](Cc2ccccc2)C(=O)NC2CCCC2)nc(NCc2ccccc2C)n1 | 20% | 2% | 3% | 91% (active) | inactive | inactive | inactive | inactive
O=C(Nc1ccc(Cl)c(Cl)c1)C1CCC(=O)N1[C@@H](Cc1ccccc1)C(=O)NCCc1ccc(Cl)cc1 (stereo partly drawn) | -9% | 3% | 0% | 95% (active) | inactive | inactive | inactive | inactive
Cc1ccc(O)cc1Nc1ccnc2cc(-c3nccs3)ccc12 | 83% (active) | 63% (active) | 2% | 102% (active) | inactive | inactive | inactive | inactive
